Screens (PubChem)
An excerpt weighted towards active compounds, which were near 13% of everything screened.
USP17 inh – human USP17-like deubiquitinase inhibition. A8MUK1. purified USP17, Ub-rhodamine cleavage fluorescence, 3 h. inhibition, % at 50 µM. 47,000 compounds, 6.5% hits. AID 1645855
Target sequence (A8MUK1 whole entry, looked up): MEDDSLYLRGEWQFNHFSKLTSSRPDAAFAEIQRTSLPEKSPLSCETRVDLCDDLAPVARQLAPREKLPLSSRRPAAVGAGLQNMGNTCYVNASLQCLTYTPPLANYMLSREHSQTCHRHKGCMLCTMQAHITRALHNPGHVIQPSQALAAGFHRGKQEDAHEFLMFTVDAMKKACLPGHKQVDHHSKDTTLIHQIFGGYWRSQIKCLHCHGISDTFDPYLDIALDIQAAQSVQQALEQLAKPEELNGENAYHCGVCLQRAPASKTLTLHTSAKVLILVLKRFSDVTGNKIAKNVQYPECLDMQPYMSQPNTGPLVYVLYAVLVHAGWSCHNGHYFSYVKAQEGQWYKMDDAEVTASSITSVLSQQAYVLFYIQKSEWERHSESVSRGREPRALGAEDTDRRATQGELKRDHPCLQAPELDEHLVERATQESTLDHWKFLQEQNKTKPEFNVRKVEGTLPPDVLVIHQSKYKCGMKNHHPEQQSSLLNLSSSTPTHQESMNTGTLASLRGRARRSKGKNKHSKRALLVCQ
USP28 block – blocks human USP28 ubiquitin-rhodamine cleavage; Q96RU2; purified USP28, Ub-rhodamine cleavage fluorescence, 30 min; inhibition, % at 25 µM; 47,000 compounds, 3% hits
USP10 inh – blocks human USP10 ubiquitin-rhodamine cleavage; Q14694; purified USP10, Ub-rhodamine fluorescence, 60 min; inhibition, % at 20 µM; 47,000 compounds, 1.1% hits; AID 1645856
USP8 inh – inhibitors of human USP8 deubiquitinase; 47,000 compounds, 4.2% hits; AID 1645853; purified USP8, Ub-rhodamine cleavage fluorescence, 30 min; inhibition, % at 20 µM; P40818
USP30 block – inhibitors of human USP30 deubiquitinase; 47,000 compounds, 5.3% hits; AID 1645860; purified USP30, Ub-rhodamine cleavage fluorescence; inhibition, % at 25 µM
A number is an active result; 0 = inactive. Cut-off read from the data, not from the text of the source: active = inhibition above about 30%; inactive = the rest.

SMILES	USP17 inh	USP28 block	USP10 inh	USP8 inh	USP30 block
O=C(Cc1cccc2ccccc12)NCc1ccc(F)cc1	0	0	0	0	0
CC1CCCN(C(=O)c2cn(-c3cc(N4CCCCC4)ncn3)cn2)C1 (stereo not drawn)	0	0	0	0	0
O=C(NC1CCCCCC1)c1cc(-c2cccnc2)n[nH]1	0	0	0	0	0
Cc1ccc(N2C(=O)c3ccccc3C2Nc2ccc(F)cc2)nc1 (stereo not drawn)	0	0	0	0	0
CN1C(=O)COc2cc(-c3noc(C(=O)NC4CCCCCC4)n3)ccc21	0	0	0	0	56
O=C(NC1CCCC1)N1CC[C@@H]2CN(Cc3ccncc3)S(=O)(=O)[C@@H]2CC1	0	0	0	0	0
CC1=C(C(=O)Nc2ccccn2)C(c2ccc3c(c2)OCO3)n2ncnc2N1 (stereo not drawn)	0	33	0	0	0
CCN(C(=O)c1cccc(Cn2ccnc2C)c1)[C@H]1C[C@@H](c2ccccc2)OC2(CCNCC2)C1	0	0	0	0	0
Cc1cccc(CCNC(=O)CCc2nnc3n(CCc4ccccc4)c(=O)c4ccccc4n23)c1	0	0	0	0	39
O=C(NCc1ccc(-c2nc3cnccc3o2)cc1)c1cc2ccccc2o1	81	0	0	0	0
O=C(c1ccsc1)N1CCC2(C1)Nc1cccnc1NC2=NC1CCCC1 (stereo not drawn)	0	0	0	0	0
Cc1ccc(C(=O)CSc2nnc(CC(=O)Nc3ccc(F)cc3)n2C)cc1	0	0	0	0	0
COc1c(O)c(C)c(C)c(O)c1OC (tested in a mixture with another compound)	0	0	0	0	0
O=C(Nc1cccc(Oc2ccccc2)c1)c1c(F)cccc1F	0	36	0	0	0
COc1ccc(OC)c(-n2c(SCC(=O)N3CCc4ccccc43)nnc2-c2cccc(S(=O)(=O)N(C)C)c2)c1	48	43	0	0	49
Cc1ccc(-c2nc(N3CCCC(O)C3)ncc2-c2cnccn2)s1 (stereo not drawn)	73.1	0	0	0	0
COc1ccccc1-c1noc(Cn2ccn3nc(-c4ccc(F)cc4)cc3c2=O)n1	0	0	0	0	0
O=C(NC1CCN(Cc2ccccc2)CC1)N1CCC(c2nc3ncccc3[nH]2)CC1	0	0	0	0	0
O=C(Nc1ccc(F)cc1F)c1csc(-c2ccccc2)n1	82.6	0	0	0	0
O=C(Nc1ccc2c(c1)CCC2)c1cc2ccccc2s1	0	33	0	0	0
Cc1ccc(Cn2nnc3c(=O)[nH]c(C4CCN(S(=O)(=O)c5ccc(S(=O)(=O)NC6CC6)cc5)CC4)nc32)cc1	0	0	0	0	43
Cc1ccc(-n2nc(C)c3nc(CCC(=O)N4CCN(c5ccc(F)cc5)CC4)c(=O)n(C)c32)cc1	0	0	0	0	0
Cc1ccc2c(Sc3ccc(Cl)cc3)c(C(=O)N3CCC4(CC3)OCCO4)[nH]c2c1	0	32	0	0	0
Cc1ccc(C(O)Cn2cc(C(=O)Nc3ccc(C)c(F)c3)nn2)cc1 (stereo not drawn)	0	0	0	0	0
COc1cccc2cc(C(=O)N3CCc4nc(NC(=O)c5cc(C)on5)sc4C3)oc12	0	0	0	0	0
SMILES	USP17 inh	USP28 block	USP10 inh	USP8 inh	USP30 block
CCOc1ccccc1-c1cc(NC(=O)c2cc3ccc4cccnc4c3[nH]2)on1	68	0	53	69	88
COCC(C)n1c(C)cc(C(=O)CSc2nnc(-c3ccco3)n2-c2ccccc2)c1C (stereo not drawn)	0	0	0	0	0
O=C(CCc1nnc2n(Cc3ccc(Cl)cc3)c(=O)c3ccccc3n12)N1CCN(c2ccccn2)CC1	52	62	0	0	83
Cc1cccc(S(=O)(=O)Nc2ccc(CCc3nc4ccc(C)cc4[nH]3)cc2)c1	0	36	0	0	0
CC(C)Cn1c(=O)c2nscc2n(CC(=O)NCc2ccccc2)c1=O	0	0	0	39	0
O=C1CCCC2=C1C(c1ccc(O)cc1)c1cc3c(cc1N2)OCO3 (stereo not drawn)	0	0	0	0	0
CC(NC(=O)c1cc2c(=O)n(C)ccc2n1C)c1ccccc1 (stereo not drawn)	0	0	0	45.1	0
COc1cccc(CNC(=O)c2ccc(Cc3c(C)noc3C)o2)c1OC	0	0	0	0	0
O=C(O)CC1(c2ccc(F)cc2)C2CC3CC(C2)CC1C3 (stereo not drawn)	32	0	0	33	40
COc1ccccc1CNC(=O)C1CCCN(c2nc3ccc(C)cc3[nH]2)C1 (stereo not drawn)	0	0	0	0	0
CC(=O)c1cccc(NC(=O)c2ccc(S(=O)(=O)N(C)Cc3ccccc3)cc2)c1	44	0	0	0	0
Cc1cccc(C(=O)Nc2ccc(Sc3ccccc3Cl)cc2)c1	0	0	0	0	0
CCCOc1ccc(C(=O)OCC(=O)N2c3ccccc3NC(=O)C2(C)C)cc1OCC	0	0	0	0	0
CSc1ccc(CNC(=O)Cc2c(C)n[nH]c2C)cc1	0	0	0	0	34
COc1ccc(N(C(=O)Nc2ccccc2OC)C2=NCCC2)cc1	0	0	0	0	0
O=C(COc1ccc2c(c1)OCO2)Nc1ccc2c(c1)OCCO2	0	35.9	0	0	0
O=C(Cn1c(=O)ccn(Cc2ccccc2)c1=O)NCc1ccco1	0	0	0	0	0
Cc1nnn(C23CC4CC(CC(C(=O)Nc5ccc6c(c5)OCO6)(C4)C2)C3)n1	0	0	0	58	0
O=C(NCC1CC1)c1cc2c(nc1NCC1CC1)CCNCC2	0	0	0	0	0
Cc1cccc(C(=O)Nc2nnc3n2CCCS3)c1	0	0	0	0	0
CN(Cc1ccccc1)S(=O)(=O)c1ccc(S(=O)(=O)N2CCN(C(=O)c3cccnc3)CC2)cc1	0	0	0	0	74
Cc1ccccc1CN1C(=O)N(c2ccc(F)cc2)c2ncccc2S1(=O)=O	0	0	0	0	0
O=S(=O)(c1ccccc1)c1nnn2c1nc(Nc1ccc(F)cc1)c1ccccc12	0	0	0	52	0
CN(C)CCNC(=O)c1cc(-c2ccn(CC3CC3)n2)n2ccccc12	0	0	0	0	0
COc1ccc(Cn2nnc(-c3cccc(F)c3)n2)cc1F	0	49	0	0	0
SMILES	USP17 inh	USP28 block	USP10 inh	USP8 inh	USP30 block
Cc1ccc(-n2ncc3c(O)c(C(=O)Nc4ccccc4F)c(=O)[nH]c32)cc1	0	0	0	83	0
CCc1nnc(-c2coc(S(=O)(=O)N3CCN(c4ccc(F)cc4)CC3)c2)o1	0	0	0	0	0
COc1ccc(-c2cc3n(C)c(C)c(CCC(=O)NCc4ccc(F)cc4)c(=O)n3n2)cc1	66	0	0	0	54
Cc1ccc(-n2ccc(=O)c(-c3nc(-c4ccccc4F)no3)n2)cc1	0	0	0	0	0
Cc1cccc(Nc2nnc(SCC(=O)N3CCN(C(=O)c4ccco4)CC3)s2)c1	0	0	0	0	0
CCc1ccccc1NC(=O)CSc1nnc(-c2ccccn2)n1-c1ccc(C)cc1	0	0	0	0	35
O=c1ccc(-c2nc(-c3cnccn3)no2)cn1Cc1ccccc1F	0	0	0	0	33
